Experimental data published in PubChem BioAssay AID1159580 (chemical genetic matrix, 2015).
Among all 5,500 compounds or so, about 2,000 (36%) were called active. About 18% were inconclusive and are not listed. Rule as the data show it: active = normalized growth mostly below about 0.91 (no sharp cut-off); inconclusive = no clear call, values can overlap the other calls; inactive = mostly above about 0.92. The list shows a part of the results.

Test: chemical genetic growth profiling, strain panel (AID 1159580);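 also: tested at 20 µM; growth read once vehicle control cultures reached saturation at 30 °C; 1 = growth at the plate median or of vehicle wells; lower values mean less growth of the strain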
Settings: growth OD

Measured: normalized growth

CCCc1cc(=O)[nH]c(=S)[nH]1
inactive: S. cerevisiae deletion strains, locus YJR075W, strain HOC1, hits give low values 1.02 | S. cerevisiae deletion strains, locus YKL009W, strain mrt4, hits give low values 0.994 | S. cerevisiae deletion strains, locus YKL068W, hits give low values 1 | S. cerevisiae deletion strains, locus YKL085W, strain MDH1 (second series), hits give low values 1 | S. cerevisiae deletion strains, locus YKL085W, strain MDH1, hits give low values 1 | S. cerevisiae deletion strains, locus YKL160W, strain elf1, hits give low values 1.03 | S. cerevisiae deletion strains, locus YKL190W, strain CNB1, hits give low values 1 | S. cerevisiae deletion strains, locus YKR001C, strain vps1, hits give low values 1 | S. cerevisiae deletion strains, locus YKR026C, strain gcn3, hits give low values 1.01 | S. cerevisiae deletion strains, locus YKR091W, strain srl3, hits give low values 1.01 | S. cerevisiae deletion strains, locus YLL001W, strain dnm1, hits give low values 1.01 | S. cerevisiae deletion strains, locus YLL026W, hits give low values 1.02 | S. cerevisiae deletion strains, locus YLL041C, strain sdh2, hits give low values 1.03 | S. cerevisiae deletion strains, locus YLR027C, strain aat2, hits give low values 1.01 | S. cerevisiae deletion strains, locus YLR039C, strain RIC1, hits give low values 1.03 | S. cerevisiae deletion strains, locus YLR058C, strain SHM2, hits give low values 1.02 | S. cerevisiae deletion strains, locus YLR102C, strain apc9, hits give low values 0.992 | S. cerevisiae deletion strains, locus YLR113W, strain HOG1, hits give low values 0.989 | S. cerevisiae deletion strains, locus YLR221C, strain rsa3, hits give low values 1.02 | S. cerevisiae deletion strains, locus YLR258W, strain gsy2, hits give low values 1.01 | S. cerevisiae deletion strains, locus YLR262C, strain YPT6 (second series), hits give low values 1.02 | S. cerevisiae deletion strains, locus YLR262C, strain YPT6, hits give low values 1.04 | S. cerevisiae deletion strains, locus YLR268W, strain sec22, hits give low values 1.01 | S. cerevisiae deletion strains, locus YLR320W, strain mms22, hits give low values 1.03 | S. cerevisiae deletion strains, locus YLR330W, strain CHS5, hits give low values 1.02 | S. cerevisiae deletion strains, locus YLR342W, strain FKS1 (second series), hits give low values 1 | S. cerevisiae deletion strains, locus YLR342W, strain FKS1, hits give low values 1.03 | S. cerevisiae deletion strains, locus YLR357W, strain rsc2, hits give low values 1.05 | S. cerevisiae deletion strains, locus YLR370C, strain arc18, hits give low values 1.01 | S. cerevisiae deletion strains, locus YLR371W, strain rom2, hits give low values 0.994 | S. cerevisiae deletion strains, locus YLR384C, strain iki3, hits give low values 1.03 | S. cerevisiae deletion strains, locus YLR418C, strain cdc73, hits give low values 1 | S. cerevisiae deletion strains, locus YML016C, strain PPZ1, hits give low values 1.01 | S. cerevisiae deletion strains, locus YML032C, strain rad52, hits give low values 0.989 | S. cerevisiae deletion strains, locus YML120C, strain ndi1, hits give low values 1 | S. cerevisiae deletion strains, locus YML124C, strain tub3, hits give low values 0.996 | S. cerevisiae deletion strains, locus YMR058W, strain fet3, hits give low values 1 | S. cerevisiae deletion strains, locus YMR078C, strain ctf18, hits give low values 1 | S. cerevisiae deletion strains, locus YMR125W, strain sto1, hits give low values 1.03 | S. cerevisiae deletion strains, locus YMR129W, hits give low values 1.02 | S. cerevisiae deletion strains, locus YMR205C, strain PFK2, hits give low values 1.03 | S. cerevisiae deletion strains, locus YMR223W, strain ubp8, hits give low values 0.974 | S. cerevisiae deletion strains, locus YMR231W, strain pep5, hits give low values 1.02 | S. cerevisiae deletion strains, locus YMR263W, strain SAP30, hits give low values 1.02 | S. cerevisiae deletion strains, locus YMR307W, strain GAS1, hits give low values 1.07 | S. cerevisiae deletion strains, locus YNL067W, strain RPL9B, hits give low values 1.02 | S. cerevisiae deletion strains, locus YNL071W, strain lat1, hits give low values 1 | S. cerevisiae deletion strains, locus YNL128W, strain TEP1, hits give low values 1.02 | S. cerevisiae deletion strains, locus YNL153C, strain GIM3, hits give low values 1.02 | S. cerevisiae deletion strains, locus YNL183C, strain NPR1, hits give low values 0.966 | S. cerevisiae deletion strains, locus YNL209W, strain ssb2, hits give low values 1.02 | S. cerevisiae deletion strains, locus YNL233W, strain BNI4, hits give low values 1.02 | S. cerevisiae deletion strains, locus YNL248C, strain rpa49, hits give low values 1.03 | S. cerevisiae deletion strains, locus YNL250W, strain rad50, hits give low values 0.994 | S. cerevisiae deletion strains, locus YNL271C, strain bni1, hits give low values 1 | S. cerevisiae deletion strains, locus YNL298W, strain CLA4, hits give low values 1.01 | S. cerevisiae deletion strains, locus YNL307C, strain MCK1, hits give low values 0.998 | S. cerevisiae deletion strains, locus YNL322C, strain KRE1 (second series), hits give low values 1.02 | S. cerevisiae deletion strains, locus YNL322C, strain KRE1, hits give low values 1.01 | S. cerevisiae deletion strains, locus YNR049C, strain mso1, hits give low values 1.01 | S. cerevisiae deletion strains, locus YNR052C, strain pop2, hits give low values 0.991 | S. cerevisiae deletion strains, locus YOL006C, strain TOP1, hits give low values 1.04 | S. cerevisiae deletion strains, locus YOL012C, strain htz1 0.884 | S. cerevisiae deletion strains, locus YOL147C, strain pex11, hits give low values 0.996 | S. cerevisiae deletion strains, locus YOR001W, strain rrp6, hits give low values 1.02 | S. cerevisiae deletion strains, locus YOR061W, strain CKA2, hits give low values 1.01 | S. cerevisiae deletion strains, locus YOR069W, strain VPS5, hits give low values 0.999 | S. cerevisiae deletion strains, locus YOR070C, strain gyp1, hits give low values 1.02 | S. cerevisiae deletion strains, locus YOR080W, strain dia2, hits give low values 1.03 | S. cerevisiae deletion strains, locus YOR083W, strain WHI5, hits give low values 0.996 | S. cerevisiae deletion strains, locus YOR106W, strain vam3, hits give low values 1.02 | S. cerevisiae deletion strains, locus YOR136W, strain idh2, hits give low values 0.979 | S. cerevisiae deletion strains, locus YOR144C, strain elg1, hits give low values 0.999 | S. cerevisiae deletion strains, locus YOR184W, strain ser1, hits give low values 0.98 | S. cerevisiae deletion strains, locus YOR231W, strain MKK1, hits give low values 0.993 | S. cerevisiae deletion strains, locus YOR265W, strain rbl2, hits give low values 1.01 | S. cerevisiae deletion strains, locus YOR270C, strain vph1, hits give low values 1.1 | S. cerevisiae deletion strains, locus YOR290C, strain snf2, hits give low values 1.03 | S. cerevisiae deletion strains, locus YOR316C, strain cot1, hits give low values 0.993 | S. cerevisiae deletion strains, locus YPL051W, strain arl3, hits give low values 1.02 | S. cerevisiae deletion strains, locus YPL055C, strain LGE1, hits give low values 1.03 | S. cerevisiae deletion strains, locus YPL078C, strain atp4, hits give low values 1.02 | S. cerevisiae deletion strains, locus YPL106C, strain sse1, hits give low values 1.04 | S. cerevisiae deletion strains, locus YPL240C, strain hsp82, hits give low values 1.01 | S. cerevisiae deletion strains, locus YPL256C, strain CLN2, hits give low values 1.02 | S. cerevisiae deletion strains, locus YPR119W, strain clb2, hits give low values 0.99 | S. cerevisiae deletion strains, locus YPR141C, strain kar3, hits give low values 0.992 | S. cerevisiae deletion strains, locus YPR163C, strain tif3, hits give low values 0.992 | S. cerevisiae deletion strains, locus YPR167C, strain met16, hits give low values 0.983 | S. cerevisiae deletion strains, strain wtn01, hits give low values 0.997 | S. cerevisiae strains, strain wild type, hits give low values 1.01
